# Assay results from PubChem BioAssay AID1159580 (chemical genetic matrix, 2015).
# Several values for one entry are separate records, joined by “and”; a condition that tells them apart may be missing. Equal entries are not always repeated. Among all 5,500 compounds or so, about 2,000 (36%) were called active. Inconclusive results (about 18%) are left out. Some of the results follow. Unmarked numbers belong to inactive results. Cut-off read from the data, not from the text of the source: active = normalized growth mostly below about 0.91 (no sharp cut-off); inconclusive = no clear call, values can overlap the other calls; inactive = mostly above about 0.92.
# Assay: chemical genetic growth profiling, strain panel (AID 1159580);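 note: tested at 20 µM; growth read once vehicle control cultures reached saturation at 30 °C; 1 = growth at the plate median or of vehicle wells; lower values mean less growth of the strain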
# Conditions: growth OD
# [1] = S. cerevisiae deletion strains, locus YAL013W, strain DEP1, active compounds read low
# [2] = S. cerevisiae deletion strains, locus YBR229C, strain ROT2, active compounds read low
# [3] = S. cerevisiae deletion strains, locus YDL101C, strain DUN1, active compounds read low
# [4] = S. cerevisiae deletion strains, locus YDR150W, strain NUM1, active compounds read low
# [5] = S. cerevisiae deletion strains, locus YEL061C, strain CIN8, active compounds read low
# [6] = S. cerevisiae deletion strains, locus YGR078C, strain PAC10, active compounds read low
# [7] = S. cerevisiae deletion strains, locus YGR229C, strain SMI1, active compounds read low
# [8] = S. cerevisiae deletion strains, locus YHR030C, strain SLT2, active compounds read low
# [9] = S. cerevisiae deletion strains, locus YHR087W, strain rtc3, active compounds read low
# [10] = S. cerevisiae deletion strains, locus YJR043C, strain POL32, active compounds read low
# [11] = S. cerevisiae deletion strains, locus YJR075W, strain HOC1, active compounds read low
# [12] = S. cerevisiae deletion strains, locus YLR039C, strain RIC1, active compounds read low
# [13] = S. cerevisiae deletion strains, locus YLR058C, strain SHM2 (second series), active compounds read low
# [14] = S. cerevisiae deletion strains, locus YLR085C, strain ARP6, active compounds read low
# [15] = S. cerevisiae deletion strains, locus YLR262C, strain YPT6, active compounds read low
# [16] = S. cerevisiae deletion strains, locus YML094W, strain GIM5, active compounds read low
# [17] = S. cerevisiae deletion strains, locus YMR219W, strain ESC1, active compounds read low
# [18] = S. cerevisiae deletion strains, locus YMR263W, strain SAP30, active compounds read low
# [19] = S. cerevisiae deletion strains, locus YMR307W, strain GAS1, active compounds read low
# [20] = S. cerevisiae deletion strains, locus YNL128W, strain TEP1, active compounds read low
# [21] = S. cerevisiae deletion strains, locus YNL153C, strain GIM3, active compounds read low
# [22] = S. cerevisiae deletion strains, locus YNL298W, strain CLA4 (second series), active compounds read low
# [23] = S. cerevisiae deletion strains, locus YNL322C, strain KRE1, active compounds read low
# [24] = S. cerevisiae deletion strains, locus YNR030W, strain Alg12, active compounds read low
# [25] = S. cerevisiae deletion strains, locus YPL055C, strain LGE1, active compounds read low
# [26] = S. cerevisiae deletion strains, locus YPL241C, strain CIN2, active compounds read low
# [27] = S. cerevisiae deletion strains, locus YPR135W, strain CTF4, active compounds read low
# [28] = S. cerevisiae strains, strain wild type, active compounds read low
# [29] = S. cerevisiae deletion strains, locus YDL134C, strain PPH21, active compounds read low
# [30] = S. cerevisiae deletion strains, locus YKL190W, strain CNB1, active compounds read low
# [31] = S. cerevisiae deletion strains, locus YOL006C, strain TOP1, active compounds read low
smiles,measurement,setting,value
CCCCOc1cc(C(=O)O)ccc1OC,normalized growth,[1],0.97
same,normalized growth,[2],0.984
same,normalized growth,[3],0.987
same,normalized growth,[4],0.988
same,normalized growth,[5],1.01
same,normalized growth,[6],0.971
same,normalized growth,[7],1
same,normalized growth,[8],0.999
same,normalized growth,[9],0.977
same,normalized growth,[10],0.985
same,normalized growth,[11],0.962
same,normalized growth,[12],1.02
same,normalized growth,[13],0.979
same,normalized growth,[14],1.01
same,normalized growth,[15],1.04
same,normalized growth,[16],1
same,normalized growth,[17],0.975
same,normalized growth,[18],0.977
same,normalized growth,[19],0.956
same,normalized growth,[20],1.02
same,normalized growth,[21],0.979
same,normalized growth,[22],1.03
same,normalized growth,[23],0.976
same,normalized growth,[24],0.999
same,normalized growth,[25],0.941
same,normalized growth,[26],1.01
same,normalized growth,[27],1.04
same,normalized growth,[28],1.02
CCCc1c(OCCCOc2ccc(OCC(=O)O)cc2)ccc(C(C)=O)c1O,normalized growth,"S. cerevisiae deletion strains, locus YAL040C, strain CLN3, active compounds read low",0.942
same,normalized growth,"S. cerevisiae deletion strains, locus YCL061C, strain MRC1 (second series), active compounds read low",0.999
same,normalized growth,[4],0.997
same,normalized growth,"S. cerevisiae deletion strains, locus YDR363W, strain ESC2, active compounds read low",1.01
same,normalized growth,"S. cerevisiae deletion strains, locus YER002W, strain NOP16, active compounds read low",1.04
same,normalized growth,[18],1.01
same,normalized growth,"S. cerevisiae deletion strains, locus YNL175C, strain NOP13, active compounds read low",0.98
same,normalized growth,"S. cerevisiae deletion strains, locus YNL197C, strain WHI3, active compounds read low",0.987
same,normalized growth,"S. cerevisiae deletion strains, locus YNL224C, strain SQS1, active compounds read low",0.963
same,normalized growth,[23],1.01
same,normalized growth,"S. cerevisiae deletion strains, locus YOR083W, strain WHI5 (second series), active compounds read low",0.914
same,normalized growth,[26],1
Cc1ccc(C(=O)C(C)CN2CCCCC2)cc1 (stereo unspecified),normalized growth,"S. cerevisiae deletion strains, locus YBR021W, strain FUR4, active compounds read low",1
same,normalized growth,[2],1.01
same,normalized growth,"S. cerevisiae deletion strains, locus YCL029C, strain bik1, active compounds read low",1.02
same,normalized growth,"S. cerevisiae deletion strains, locus YDL035C, strain GPR1, active compounds read low",1.01
same,normalized growth,"S. cerevisiae deletion strains, locus YDL074C, strain BRE1, active compounds read low",1.01
same,normalized growth,[3],1.01
same,normalized growth,[29],1.02
same,normalized growth,"S. cerevisiae deletion strains, locus YDL185W, strain tfp1, active compounds read low",1.02
same,normalized growth,"S. cerevisiae deletion strains, locus YDL192W, strain arf1, active compounds read low",1.02
same,normalized growth,"S. cerevisiae deletion strains, locus YDR101C, strain arx1, active compounds read low",0.998
same,normalized growth,[4],1
same,normalized growth,"S. cerevisiae deletion strains, locus YDR162C, strain NBP2, active compounds read low",1.01
same,normalized growth,"S. cerevisiae deletion strains, locus YDR318W, strain mcm21, active compounds read low",1.02
same,normalized growth,"S. cerevisiae deletion strains, locus YDR388W, active compounds read low",1.02
same,normalized growth,"S. cerevisiae deletion strains, locus YDR502C, strain sam2, active compounds read low",1.01
same,normalized growth,[5],1.01
same,normalized growth,"S. cerevisiae deletion strains, locus YER110C, active compounds read low",1.01
same,normalized growth,"S. cerevisiae deletion strains, locus YER155C, strain BEM2, active compounds read low",1.01
same,normalized growth,"S. cerevisiae deletion strains, locus YER167W, strain BCK2, active compounds read low",1.02
same,normalized growth,"S. cerevisiae deletion strains, locus YGL078C, strain dbp3, active compounds read low",1.01
same,normalized growth,"S. cerevisiae deletion strains, locus YGL086W, strain mad1, active compounds read low",1.03
same,normalized growth,"S. cerevisiae deletion strains, locus YGL248W, strain PDE1, active compounds read low",1.01
same,normalized growth,[6],1
same,normalized growth,"S. cerevisiae deletion strains, locus YGR135W, strain pre9, active compounds read low",1
same,normalized growth,[7],0.983
same,normalized growth,"S. cerevisiae deletion strains, locus YGR252W, strain gcn5, active compounds read low",0.987
same,normalized growth,[8],1.01 and 0.991
same,normalized growth,"S. cerevisiae deletion strains, locus YHR079C, strain IRE1 (second series), active compounds read low",1.02
same,normalized growth,"S. cerevisiae deletion strains, locus YHR079C, strain IRE1, active compounds read low",0.993
same,normalized growth,"S. cerevisiae deletion strains, locus YHR094C, strain hxt1, active compounds read low",1.01
same,normalized growth,"S. cerevisiae deletion strains, locus YHR129C, strain ARP1, active compounds read low",1.02
same,normalized growth,"S. cerevisiae deletion strains, locus YHR200W, strain rpn10, active compounds read low",1.02
same,normalized growth,"S. cerevisiae deletion strains, locus YIL066C, strain RNR3, active compounds read low",1.01
same,normalized growth,"S. cerevisiae deletion strains, locus YIL073C, strain SPO22, active compounds read low",0.993
same,normalized growth,"S. cerevisiae deletion strains, locus YIL125W, strain kgd1, active compounds read low",1.02
same,normalized growth,"S. cerevisiae deletion strains, locus YIR030C, strain dcg1, active compounds read low",1.01
same,normalized growth,"S. cerevisiae deletion strains, locus YJL095W, strain BCK1, active compounds read low",0.973 and 0.966
same,normalized growth,"S. cerevisiae deletion strains, locus YJL134W, strain LCB3, active compounds read low",1.01
same,normalized growth,"S. cerevisiae deletion strains, locus YJL168C, strain set2, active compounds read low",1.02
same,normalized growth,"S. cerevisiae deletion strains, locus YJL187C, strain SWE1 (second series), active compounds read low",1
same,normalized growth,[10],1.02
same,normalized growth,"S. cerevisiae deletion strains, locus YJR066W, strain TOR1, active compounds read low",0.907
same,normalized growth,"S. cerevisiae deletion strains, locus YKL009W, strain mrt4, active compounds read low",1.03
same,normalized growth,"S. cerevisiae deletion strains, locus YKL068W, active compounds read low",1.01
same,normalized growth,"S. cerevisiae deletion strains, locus YKL085W, strain MDH1 (second series), active compounds read low",1.03
same,normalized growth,"S. cerevisiae deletion strains, locus YKL085W, strain MDH1, active compounds read low",1.03
same,normalized growth,[30],1.01
same,normalized growth,"S. cerevisiae deletion strains, locus YKR001C, strain vps1, active compounds read low",1.03
same,normalized growth,[12],0.993
same,normalized growth,"S. cerevisiae deletion strains, locus YLR058C, strain SHM2, active compounds read low",1.02
same,normalized growth,"S. cerevisiae deletion strains, locus YLR102C, strain apc9, active compounds read low",1.01
same,normalized growth,"S. cerevisiae deletion strains, locus YLR113W, strain HOG1, active compounds read low",1.01
same,normalized growth,[15],1.02
same,normalized growth,"S. cerevisiae deletion strains, locus YLR268W, strain sec22, active compounds read low",1
same,normalized growth,"S. cerevisiae deletion strains, locus YLR330W, strain CHS5, active compounds read low",1
same,normalized growth,"S. cerevisiae deletion strains, locus YLR342W, strain FKS1 (second series), active compounds read low",0.973
same,normalized growth,"S. cerevisiae deletion strains, locus YLR371W, strain rom2, active compounds read low",1.02
same,normalized growth,"S. cerevisiae deletion strains, locus YLR418C, strain cdc73, active compounds read low",1.02
same,normalized growth,"S. cerevisiae deletion strains, locus YML016C, strain PPZ1, active compounds read low",1.01
same,normalized growth,"S. cerevisiae deletion strains, locus YML032C, strain rad52, active compounds read low",1.01
same,normalized growth,"S. cerevisiae deletion strains, locus YML124C, strain tub3, active compounds read low",1.01
same,normalized growth,"S. cerevisiae deletion strains, locus YMR078C, strain ctf18, active compounds read low",1.02
same,normalized growth,"S. cerevisiae deletion strains, locus YMR223W, strain ubp8, active compounds read low",1.01
same,normalized growth,[19],1.14
same,normalized growth,"S. cerevisiae deletion strains, locus YNL067W, strain RPL9B, active compounds read low",1.01
same,normalized growth,[20],1.03
same,normalized growth,"S. cerevisiae deletion strains, locus YNL183C, strain NPR1, active compounds read low",0.899
same,normalized growth,"S. cerevisiae deletion strains, locus YNL233W, strain BNI4, active compounds read low",0.993
same,normalized growth,"S. cerevisiae deletion strains, locus YNL250W, strain rad50, active compounds read low",1.01
same,normalized growth,"S. cerevisiae deletion strains, locus YNL271C, strain bni1, active compounds read low",1.02
same,normalized growth,"S. cerevisiae deletion strains, locus YNL298W, strain CLA4, active compounds read low",1.03
same,normalized growth,"S. cerevisiae deletion strains, locus YNL307C, strain MCK1, active compounds read low",1.03
same,normalized growth,[23],1.01
same,normalized growth,"S. cerevisiae deletion strains, locus YNR052C, strain pop2, active compounds read low",1.02
same,normalized growth,[31],1
same,normalized growth,"S. cerevisiae deletion strains, locus YOL012C, strain htz1",0.819
same,normalized growth,"S. cerevisiae deletion strains, locus YOL147C, strain pex11, active compounds read low",1.01
same,normalized growth,"S. cerevisiae deletion strains, locus YOR061W, strain CKA2, active compounds read low",1.02
same,normalized growth,"S. cerevisiae deletion strains, locus YOR069W, strain VPS5, active compounds read low",1
same,normalized growth,"S. cerevisiae deletion strains, locus YOR136W, strain idh2, active compounds read low",1.02
same,normalized growth,"S. cerevisiae deletion strains, locus YOR144C, strain elg1, active compounds read low",1.01
same,normalized growth,"S. cerevisiae deletion strains, locus YOR184W, strain ser1, active compounds read low",1.01
same,normalized growth,"S. cerevisiae deletion strains, locus YOR231W, strain MKK1, active compounds read low",0.984
same,normalized growth,"S. cerevisiae deletion strains, locus YOR316C, strain cot1, active compounds read low",1.02
same,normalized growth,[25],1.03
same,normalized growth,"S. cerevisiae deletion strains, locus YPL256C, strain CLN2, active compounds read low",0.976
same,normalized growth,"S. cerevisiae deletion strains, locus YPR119W, strain clb2, active compounds read low",1.02
same,normalized growth,"S. cerevisiae deletion strains, locus YPR141C, strain kar3, active compounds read low",1.02
same,normalized growth,"S. cerevisiae deletion strains, locus YPR163C, strain tif3, active compounds read low",1.03
same,normalized growth,"S. cerevisiae deletion strains, locus YPR167C, strain met16, active compounds read low",1.02
same,normalized growth,"S. cerevisiae deletion strains, strain wtn01, active compounds read low",1.01
same,normalized growth,[28],1.01
CCCCOc1ccc(C(=O)CCC(=O)O)cc1,normalized growth,[1],0.977
same,normalized growth,[2],0.915 (active)
same,normalized growth,"S. cerevisiae deletion strains, locus YCL061C, strain MRC1, active compounds read low",0.936
same,normalized growth,[3],0.886 (active)
same,normalized growth,[29],1.04
same,normalized growth,[4],0.934
same,normalized growth,[5],1
same,normalized growth,[6],0.939
same,normalized growth,[8],0.997
same,normalized growth,[9],0.982
same,normalized growth,[10],0.879 (active)
same,normalized growth,[11],0.931
same,normalized growth,[30],1.02
same,normalized growth,[12],0.945
same,normalized growth,[13],1.01
same,normalized growth,[14],0.985
same,normalized growth,[15],0.946
same,normalized growth,[16],1.01
same,normalized growth,[17],0.983
same,normalized growth,[18],0.969
same,normalized growth,[21],0.904 (active)
same,normalized growth,[22],1.01
same,normalized growth,[23],1.01
same,normalized growth,[24],0.982
same,normalized growth,[31],1.05
same,normalized growth,[25],0.909
same,normalized growth,[26],1.01
same,normalized growth,[27],1.03
same,normalized growth,[28],1.03
